# PG9 binder: binders of HIV-1 gp120 antibody PG9, primary screen, biochemical, TR-FRET; inhibition, % at 6.7 µM; HIV-1 gp120 / PG9 antibody interaction; 0.43% of 360,000 active; TR-FRET gp120-PG9 antibody binding; in the data active = inhibition above about 8.5%
# NR1D1 modulator: modulators of Rev-erb alpha DNA binding, primary screen, biochemical, FITC-DNA, fluorescence polarization, uHTS | Nuclear receptor subfamily 1 group D member 1 (Homo sapiens), P20393 | Rev-erbα–FITC-DNA binding, 90 min | activity, % at 10 µM | 0.79% of 370,000 active | AID 1259318, 2017;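 active = activity above about 14%, limit read from the data; passing the limit was not always enough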
# GC-A act: GC-A stimulated cGMP production enhancers – HEK293 GC-A cells, cGMP TR-FRET, EC30 ANP, primary screen | 0% at EC30 ANP, 100% saturating ANP | 0.14% of 370,000 active | Atrial natriuretic peptide receptor 1 (Homo sapiens), P16066 | AID 1671463, 2021 | activation, % at 10 µM; in the data active = activation above about 40%
# V-ATPase pH: regulators of yeast V-ATPase proton pumping, primary screen, pHLuorin cytosolic pH fluorescence; AID 504577, 2011; response, % at 10 µM; 0.37% of 350,000 active; S. cerevisiae; in the data active = response mostly above about 7.3%, no sharp cut-off; inactive = mostly below about 5.4%; also: actives read high
# NPR2 activator: human GC-B receptor activators, primary screen, HEK293 GC-B cells, cGMP TR-FRET, EC30 CNP. Atrial natriuretic peptide receptor 2 (Homo sapiens), P20594. 0.11% of 370,000 active. AID 1920062, 2024. activation, % at 10 µM. 0% at EC30 CNP, 100% saturating CNP;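 active = activation at 10 µM reaching about 35% in either raw or pattern-adjusted values, limit read from the data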
# Target sequence (P20594 whole entry, looked up): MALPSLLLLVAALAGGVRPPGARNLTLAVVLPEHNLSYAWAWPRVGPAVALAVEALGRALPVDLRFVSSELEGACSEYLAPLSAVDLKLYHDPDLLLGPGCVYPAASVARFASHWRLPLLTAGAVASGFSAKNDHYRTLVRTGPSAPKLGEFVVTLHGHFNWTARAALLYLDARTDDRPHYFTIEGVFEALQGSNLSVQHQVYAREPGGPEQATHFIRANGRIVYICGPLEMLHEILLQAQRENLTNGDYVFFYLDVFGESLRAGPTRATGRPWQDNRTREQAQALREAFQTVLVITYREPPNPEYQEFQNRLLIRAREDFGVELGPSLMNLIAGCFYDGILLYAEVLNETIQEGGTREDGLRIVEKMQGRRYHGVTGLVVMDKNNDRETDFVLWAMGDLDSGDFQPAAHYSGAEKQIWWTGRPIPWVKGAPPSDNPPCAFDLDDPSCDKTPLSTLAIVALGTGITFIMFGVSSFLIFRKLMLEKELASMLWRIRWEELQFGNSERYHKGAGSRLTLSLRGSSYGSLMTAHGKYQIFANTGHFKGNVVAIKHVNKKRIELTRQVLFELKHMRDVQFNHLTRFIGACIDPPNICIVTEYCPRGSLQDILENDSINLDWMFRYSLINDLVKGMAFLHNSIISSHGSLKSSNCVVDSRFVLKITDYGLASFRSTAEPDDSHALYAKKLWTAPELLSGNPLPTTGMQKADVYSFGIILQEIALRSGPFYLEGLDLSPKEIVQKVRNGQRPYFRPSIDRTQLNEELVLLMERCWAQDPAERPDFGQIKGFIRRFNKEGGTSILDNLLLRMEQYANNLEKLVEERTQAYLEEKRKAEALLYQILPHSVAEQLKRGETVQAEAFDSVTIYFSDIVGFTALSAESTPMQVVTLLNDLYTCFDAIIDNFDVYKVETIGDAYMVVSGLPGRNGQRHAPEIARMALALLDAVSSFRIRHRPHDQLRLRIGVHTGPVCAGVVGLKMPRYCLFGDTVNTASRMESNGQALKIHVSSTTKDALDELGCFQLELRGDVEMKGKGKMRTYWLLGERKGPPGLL
# PG9 bind confirm: binders of anti-gp120 antibody PG9, confirmation, biochemical, TR-FRET; shares compounds with PG9 binder; TR-FRET PG9 antibody binding; inhibition, % at 6.7 µM; 90% of 1,500 active; AID 651571, 2012; in the data active = inhibition above about 9%
# PGV04 counter: binders of control antibody PGV04, counter-screen for PG9 antibody binder project, biochemical, TR-FRET, distinct HIV envelope site; AID 651604, 2012; 95% of 1,500 active; shares compounds with PG9 binder; inhibition, % at 6.7 µM; TR-FRET PGV04 antibody-gp120 binding; in the data active = inhibition above about 9.5%
# PG9 binder DR: small-molecule binders of antibody PG9, dose response, biochemical, TR-FRET, HIV-1 gp120 antibody | shares compounds with PG9 binder | TR-FRET PG9 antibody-gp120 binding inhibition | IC50, µM | 95 tested, under 10 active | AID 651848, 2012; in the data active = IC50 below about 10 µM
# PGV04 binding DR: binders of control antibody PGV04, dose response, counter-screen for PG9 antibody binder project, biochemical, TR-FRET, distinct HIV envelope site | shares compounds with PG9 binder | TR-FRET binding to control antibody PGV04 | IC50, µM | 20% of 95 active | AID 651937, 2012
# PG126 binding DR: binders of control antibody PG126, dose response, counter-screen for PG9 antibody binder project, biochemical, TR-FRET, distinct HIV envelope site | 20% of 95 active | shares compounds with PG9 binder | IC50, µM | TR-FRET binding to antibody PG126, counterscreen
# Hits are given with their value; - = inactive; . = not tested or not shown. This is a sample that favours compounds with a hit; in the whole collection about 1.6% have one here. Rule as the data show it, unless noted: active = IC50 below about 9 µM; inactive = the rest.
SMILES,PG9 binder,NR1D1 modulator,GC-A act,V-ATPase pH,NPR2 activator,PG9 bind confirm,PGV04 counter,others
CC(=O)O[C@]1(C(C)=O)CCC2C3C=C(C)C4=CC(=O)CCC4(C)C3CCC21C (stereo partly specified),.,-,.,.,.,.,.,
O=C(NCCN1CCC(Cc2ccccc2)CC1)C1CCCN(S(=O)(=O)c2ccccc2)C1 (stereo unspecified),.,-,-,.,-,.,.,
Cc1nc(SCC(=O)c2cccs2)c2oc3ccccc3c2n1,-,-,-,-,-,.,.,
CN1CCN(c2ccc3c(c2)Oc2ccccc2CN(Cc2cn(Cc4ccc(F)cc4)nn2)S3(=O)=O)CC1,.,-,-,.,-,.,.,
CCCOc1ccc(C2C(C(=O)c3ccc(C)o3)=C(O)C(=O)N2Cc2ccco2)cc1 (stereo unspecified),14,-,-,-,-,16,21,
COc1ccc(C(=O)C(CCCCC(CN(C)C)C(=O)c2ccc(OC)cc2)CN(C)C)cc1 (stereo unspecified),-,-,-,-,-,.,.,
O=C(NCc1cccs1)C1CCCN(S(=O)(=O)c2ccccc2)C1 (stereo unspecified),.,-,-,.,-,.,.,
C=CC[C@@H]1NN2C(=O)[C@@H](C)[C@@H]3c4ccccc4C=NN3[C@@H]2c2ccccc21,.,-,-,.,-,.,.,
CC(=O)[C@@]1(O)CCC2C3C=C(Cl)C4=CC(=O)[C@@H]5C[C@H]5[C@]4(C)C3CC[C@@]21C (stereo partly specified),.,-,.,.,.,.,.,
Cc1cccc(NC(=O)CSc2nc(C)nc3c2c(=O)n(C)c(=O)n3C)c1,-,-,-,-,-,.,.,
COc1cccc(C(=O)N=c2sc3cc(S(C)(=O)=O)ccc3n2C)c1,39,-,-,-,-,46,60,
COC(=O)c1cc2oc3ccccc3c2n1CC(=O)N1CCCc2ccccc21,12,-,-,-,-,12,20,
COc1ccc(/C=C\C(=O)NCC(=O)N/N=C/c2ccc(O)cc2O)cc1,-,-,-,-,-,.,.,
COc1ccc(OC)c(S(=O)(=O)Nc2ccc(C(C)=O)cc2)c1,8.6,-,-,-,-,21,19,PG9 binder DR=-;PGV04 binding DR=-;PG126 binding DR=-
COc1ccc(C(=O)NCCNc2nc3ccc(C)cc3cc2C#N)cc1,45,-,-,-,-,12,36,
N#Cc1cn(-c2ccccc2)nc1-c1ccc2c(c1)OCCO2,24,-,-,-,-,20,28,
COc1ccc(-n2c(SCC(=O)N/N=C(/C)c3cccc(O)c3)nc3ccccc3c2=O)cc1,.,-,-,.,-,.,.,
COc1ccc2cc(CN(CC3COCCO3)S(=O)(=O)c3ccc(Cl)cc3)c(=O)[nH]c2c1 (stereo unspecified),24,-,-,-,-,26,31,
Cc1cc(SCC(=O)NC2(C#N)CCCCC2)nc2c(C)cccc12,23,-,-,-,-,31,37,
COc1cccc(C2C(C(=O)c3cc4ccccc4o3)=C(O)C(=O)N2CCN2CCOCC2)c1 (stereo unspecified),15,-,-,-,-,31,54,
COc1ccc(C2=NS(=O)(=O)N(C)C(C(=O)NC3CCCC3)=C2)cc1,-,-,-,-,-,.,.,
O=C(CNS(=O)(=O)c1cccc(F)c1)OCC(=O)N1CCCC1=O,-,-,-,-,-,.,.,
COC1=CC(=O)C[C@@H](C)C12Oc1c(Cl)c(OC)cc(OC)c1C2=O (stereo partly specified),.,-,.,.,.,.,.,
c1ccc(CN2CCC(Nc3nc(-c4cccnc4)nc4ccccc34)CC2)cc1,-,-,-,-,-,.,.,
O=C(Nc1ccc(F)cc1)C1CCCN(S(=O)(=O)c2ccc3[nH]c(=O)ccc3c2)C1 (stereo unspecified),11,-,-,-,-,19,29,
SMILES,PG9 binder,NR1D1 modulator,GC-A act,V-ATPase pH,NPR2 activator,PG9 bind confirm,PGV04 counter,others
CCOc1ccc(/C(O)=C2/C(=O)C(=O)N(c3ccccn3)C2c2ccc(F)cc2)c(C)c1 (stereo unspecified),10,-,-,-,-,18,24,
C[C@H]1[C@@H](OC(=O)NCc2ccc(C(F)(F)F)cc2)CC[C@@]23CCCN2C(=O)CCC[C@@H]13,.,-,-,.,-,.,.,
O=C(CSc1nc2ccccc2c(=O)n1Cc1ccccc1)NCc1ccco1,20,-,-,-,-,21,25,
CCCCNC(=O)C(NC(=O)c1ccc(C)cc1)C(=O)c1ccccc1 (stereo unspecified),-,-,-,.,-,.,.,
CCCCCCn1c(=O)c(-c2ccccc2)c(O)c2ccccc21,-,-,-,-,-,.,.,
CCCCNC(=O)C(NC(=O)c1cccc(C(F)(F)F)c1)C(=O)c1ccccc1 (stereo unspecified),27,-,-,.,-,41,55,
Cc1ccccc1C(=O)NC(=S)Nc1ccc(S(=O)(=O)N2CCN(C)CC2)cc1,-,.,.,-,.,.,.,
CCOC(=O)[C@](C)(N)Cc1ccc(O)c(O)c1,.,-,.,.,.,.,.,
C=CCn1c(SCC(=O)Nc2ccc(-c3nc4ccc(C)cc4s3)cc2)nnc1-c1ccccc1,9.6,-,-,-,-,13,27,
Cc1ccc(-n2c(=S)[nH]c3c(oc4ccccc43)c2=O)cc1C,20,-,-,-,-,11,17,
COc1ccc(/C(O)=C2/C(=O)C(=O)N(CCCN(C)C)C2c2cccc(Cl)c2)cc1OC (stereo unspecified),47,-,-,-,-,17,22,
O=c1c2oc3ccccc3c2[nH]c(=S)n1-c1ccc(F)cc1,10,-,-,-,-,12,12,
O=C(Cn1c(=O)c2cccn2c2ccccc21)NCCc1ccccc1,11,-,-,-,-,19,27,
O=C(Nc1ccc(Br)cn1)c1cccc(C(=O)Nc2ccc(Br)cn2)c1,12,-,-,-,-,41,55,
CC(C)(C)NS(=O)(=O)c1ccc2nc(NC(=O)c3ccc(N4C(=O)CCC4=O)cc3)sc2c1,48,-,-,-,-,46,64,
Cc1cc(C(C)(C)C)cc(S(=O)(=O)Nc2ccc(O)c(C(=O)O)c2)c1C,-,-,-,-,-,.,.,

# From PubChem
